Shown are actives, neighbours in structure and some others; about 8% of the full set was active somewhere.
MARV entry inh = qHTS for inhibitors of binding or entry into cells for Marburg Virus; Marburg virus pseudotyped entry inhibition, cell reporter; Potency, µM (series often up to 37.8 µM), without a hit: at the top dose activity change, negative = inhibition, usual class: inhibitors; 300,000 compounds, 1.8% hits; calls by dose curve; tested in HEK293 cells; note: potency is the fitted concentration of half-maximal effect; % is set by controls: 0 for no effect and ±100 for the full control effect
LASV entry inh = qHTS for Inhibitors of binding or entry into cells for Lassa Virus; Lassa virus pseudotype entry inhibition, cell reporter; 300,000 compounds, 1.2% hits; Potency, µM (titrated, usually from 37.9 µM), without a hit: top-dose activity change, negative = inhibition, most hits filed as inhibitors; calls by dose curve; tested in HEK293 cells; note: potency is the fitted concentration of half-maximal effect; % is set by controls: 0 for no effect and ±100 for the full control effect; nearly all actives have a fitted effect of over 50% in size
HCV inh = qHTS Assay for Inhibitors of Hepatitis C Virus (HCV); Huh7.5.1 HCVcc-Cre infection, luciferase reporter, 44 h; Potency, µM (highest dose often 41.8 µM), for the others: top-dose activity change, negative = inhibition, hits mostly inhibitors; 340,000 compounds, 3.4% hits; active = well fitted inhibition curve with a large enough effect; inconclusive = small, poorly fitted or top-dose-only effect, or another doubt; inactive = no such curve, though single readings can be large or run the other way; note: potency is the fitted concentration of half-maximal effect; % is set by controls: 0 for no effect and ±100 for the full control effect
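Cells seeded at 1,000/well and cultured 4 h, then compounds added followed by HCVcc-Cre virus (~0.5 moi). After 44 h further culture, luciferase substrate was added, plates held 15 min at room temperature, and luminescence read for 15 sec.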
FMDV antiviral = High Throughput Screening for Foot and Mouth Disease Virus Antivirals; FMDV antiviral cell-based qHTS; Potency, µM (top dose mostly 57.9 µM), for the others: at the highest dose activity change, negative = inhibition, usual class: inhibitors; 410,000 compounds, 1.2% hits; calls by dose curve; tested in HEK293T cells; note: read-out not given here; potency is the fitted concentration of half-maximal effect; % is set by controls: 0 for no effect and ±100 for the full control effect; nearly all actives have a fitted effect of over 45% in size
SARS PLpro yeast = qHTS of Yeast-based Assay for SARS-CoV PLP; Potency, µM (series often up to 32.9 µM), without a hit: at the highest dose activity, positive = growth rescue, actives largely listed as activators; S. cerevisiae expressing SARS-CoV PLpro, growth rescue; 330,000 compounds, 0.19% hits; calls by dose curve; note: potency is the fitted concentration of half-maximal effect; 0% is about no effect; nearly all actives have a fitted effect of over 55% in size
HCMV inh = qHTS Assay for inhibitors of the human cytomegalovirus (HCMV); HFF cells, HCMV-luciferase reporter, 72 h; hits give low values; activity change, negative = inhibition, % at 57.5 µM; 410,000 compounds, 4.5% hits; AID 1259415, 2018; in the data active = activity change below about -60%; inconclusive = no clear call, values can overlap the other calls; inactive = above about -39%; note: % is set by controls: 0 for no effect and ±100 for the full control effect
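Two-dose cell screen: HFF monolayers treated with compounds and infected with luciferase-expressing HCMV at 1 PFU/cell, 72 h at 37C, then lysed for luciferase measurement.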
The depositor's hits bear a star; ? = inconclusive; nt = not tested or not shown; + = active, no number; ! = not confirmed by another sample; [ ] = another dose, or the depositor's remark.

SMILES	MARV entry inh	LASV entry inh	HCV inh	FMDV antiviral	SARS PLpro yeast	HCMV inh
Cc1cc(C)cc(NC(=O)CSc2ccc(-c3ccccn3)nn2)c1	15%	?	13µM*	-16%	?	-1
COc1ccc(-c2nc3sc(CCNC(=O)c4cccc(C(F)(F)F)c4)c(C)n3n2)cc1	nt	-11%[46.1 µM]	nt	34%	nt	52
CCOC(=O)[C@]12CCCC=C1N(Cc1cccc3ccccc13)C(=O)[C@H](CC(=O)NCc1ccc(OC)c(OC)c1)C2	nt	nt	nt	?	nt	-76*
CCC1Nc2ncnc(N3CCN(c4ccccc4)CC3)c2N(Cc2ccccc2)C1=O (stereo unspecified)	nt	nt	?	?	-7%	12
CN1CCN(CCC(=O)N2c3ccccc3Sc3ccc(Cl)cc32)CC1	?	-23%	?	-16%	-3%	-34
CCOc1ccccc1C(=O)Nc1ccc2nc3c(c(Nc4ccc(OC)c(OC)c4)c2c1)CCCC3	?	10µM*	nt	?	nt	-103*
Fc1cccc(NC(=S)NNc2ccccc2)c1	nt	nt	-6%	61%	-11%	?
CCCc1c(C(=O)NNc2cc(C(F)(F)F)ccc2Cl)cnn1-c1ccccc1	?	-9%	?	-12%	-1%	-66*
COc1ccc(S(=O)(=O)N(CC(=O)NC(C)c2ccccc2)c2ccc(C)cc2)cc1OC (stereo unspecified)	nt	?	nt	?	nt	-88*
Cc1nonc1NC(=O)CSc1nc(C2CCCCC2)nc2ccccc12	?	6%	?	?	18%	-88*
CN1CCN(CCCN2c3ccccc3Sc3ccc(C(F)(F)F)cc32)CC1	6.5µM*	13µM*	14µM*!	?	-3%	-79*!
COc1cccc2cc(S(=O)(=O)c3ccc(F)c(C)c3)c(=O)oc12	4%[46.1 µM]	0%[46.1 µM]	nt	-8%	nt	12
C/C(=N\NC(=O)c1ccc(C)cc1C)c1ccc2c(c1)Nc1ccccc1S2	-30%	?	3.5µM*	?	-2%	0
Cc1ccc(C2C(=O)N(C3CCCCCC3)CC(=O)N2CCC2=CCCCC2)cc1 (stereo unspecified)	nt	?	nt	-15%	nt	-63*
COc1ccccc1NC(=O)CSc1ccc(-c2sc(C)nc2C)nn1	nt	0%[46.1 µM]	nt	?	nt	43
CCOc1ccccc1NC(=O)CN1C(=O)COc2ccc(C)cc21	?	?	-7%	-29%	-2%	-1
CCOC(=O)c1c(NC(=O)CSc2nc3ccc(C)cc3[nH]2)sc2c1CC(C)(C)NC2(C)C	?	10µM*	6.3µM*	-23%	-7%	-20
Cc1c(CN(C)C(=O)c2cc(-c3ccccc3)nc3ccc(Br)cc23)cnn1C	?	?	nt	-17%	nt	2
O=[N+]([O-])c1ccc(NC(=S)NCCc2ccc(Cl)cc2)cc1	?	?	?	9%	-30%	-107*
Cc1c([N+](=O)[O-])c([N+](=O)[O-])nn1CC(=O)N1CCOCC1	1%[46.1 µM]	13%[46.1 µM]	24%	-25%	-1%	-1
CCCCCOC(=O)c1ccc(NC(=O)c2ccco2)cc1	-13%	-18%	1%	?	-37%	-17
O=S(=O)(NCc1ccco1)N1CCCCCC1	3%	9%	2%	34%	-4%	-62*
COC(=O)c1ccc(Sc2nnnn2-c2ccccc2)c([N+](=O)[O-])c1	?	?	2%	20µM*	-14%	-40
C[C@H](NC(=O)OC(C)(C)C)c1nnc(SCC(=O)c2ccc(Cl)cc2)o1	-2%	-19%	?	?	0%	-5
COc1ccccc1NC(=O)N1CC(=O)N2[C@H](CO)[C@@H](c3ccc(Br)cc3)[C@H]2C1	nt	nt	nt	nt	nt	3
SMILES	MARV entry inh	LASV entry inh	HCV inh	FMDV antiviral	SARS PLpro yeast	HCMV inh
Oc1ccc(-c2nc(-c3ccccc3)c(-c3ccc(Br)cc3)[nH]2)cc1	9%[46.1 µM]	-24%[46.1 µM]	nt	-10%	nt	-63*
Nc1ccc(S(=O)(=O)c2ccc(N)nc2)cc1	-2%[46.1 µM]	15%[46.1 µM]	21%	-10%	nt	-11
Nc1ccn([C@@H]2O[C@H](CO)[C@@H](O)[C@@H]2O)c(=O)n1	?	?	?	-18%	1%	-100*
CCN(Cc1ccc(NC(C)=O)cc1)CC1CCCN(CCc2cccc(OC)c2)C1 (stereo unspecified)	nt	nt	?	?	0%	-26
Cc1cccc(OCC(=O)NC(C)C(=O)N/N=C/c2c(OCc3ccccc3)ccc3ccccc23)c1 (stereo unspecified)	?	3%	7.9µM*	9%	11%	-74*
CC(=NCC1CCCO1)C1=C(O)CC(C)(C)CC1=O (stereo unspecified)	-16%	5%	3%	-24%	-1%	-62*
CCOC(=O)C1(Cc2cccc(Cl)c2)CCCN(C(=O)c2cccc(C)n2)C1 (stereo unspecified)	7.1µM*	?	18µM*	-14%	0%	1
c1ccc2c(CNC3CCCCC3)c[nH]c2c1	?	-5%	4%	-27%	-2%	-29
C=CC[C@@H]1C=C[C@H](ON=C[C@@H](C)[C@H](OCc2ccccc2)C(C)C)[C@H](CO)O1	-10%[14.2 µM]	?	nt	nt	nt	nt
COc1ccc(-c2csc(NC(=O)C3CCN(c4ncnc5sc(C)c(C)c45)CC3)n2)cc1OC	4µM*	2µM*	2.5µM*	8.9µM*	2%	-100*
CCOc1cc(N2CCOCC2)c(OCC)cc1NC(=O)COc1cccc(CC)c1	nt	nt	10µM*	-21%	-2%	-36
COc1ccc(S(=O)(=O)N2CCOCC2)cc1NC(=O)c1ccccc1-c1ccc(C(F)(F)F)cc1	?	6.3µM*	-13%	16%	4%	?
O=C(O)c1ccc(Sc2nnnn2-c2ccccc2)c([N+](=O)[O-])c1	2%[46.1 µM]	-18%	7%	4%	-5%	20
CCCCn1c(=O)c(C(=O)N/N=C/c2ccc(F)cc2)c(O)c2ccccc21	nt	nt	nt	nt	-2%	nt
COc1ccc(-n2cc(C(=O)NCCc3ccc(C)cc3)c3ccccc3c2=O)cc1	nt	-18%[46.1 µM]	nt	-8%	nt	-31
C#CCNC(=O)C[C@@H]1C[C@@]2(C(=O)OC)CCCCC=C2N(Cc2cccc3ccccc23)C1=O	nt	nt	nt	-24%	nt	2
Cc1cccc(NC(=O)C(NS(=O)(=O)c2ccc3c(c2)oc(=O)n3C)C(C)C)c1 (stereo unspecified)	16%[46.1 µM]	6%[46.1 µM]	nt	13%	nt	10
CCCCn1c(N)c(N(CCC(C)C)C(=O)CSc2nc3ccccc3n2C)c(=O)[nH]c1=O	6%	-1%	10µM*	-15%	nt	-18
Cc1ccc(NC(=O)c2cc(=O)c3ccccc3o2)cc1S(=O)(=O)N1CCCCC1	-21%[46.1 µM]	-23%	?	25µM*	0%	-69*

Screening data (PubChem BioAssay)
